Shown are actives, neighbours in structure and some others; about 28% of the full set was active somewhere.
CYP2C19 act: increases human CYP2C19 enzyme activity; P33261; activation factor at 5 µM; 96,000 tested, under 10 active; recombinant CYP2C19, luciferin-H EGE luminescence; active compounds read high; 0 = fully inhibited enzyme, 1 = untreated enzyme;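 active = activation factor of at least 2 at 5 µM in the primary screen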;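 also: 0 = wells with 2.5 mM tranylcypromine and 1 = vehicle-only wells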
Mac1 fbg enh: CD11b/CD18-fibrinogen binding enhancement. P05107+P11215. K562 CD11b/CD18 adhesion to fibrinogen, ATPlite luminescence. activation, % at 10 µM. 93,000 tested, 0.07% active;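 active = 10 µM primary screen giving 50% or more activity, confirmed by 40% or more on retest at that dose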
CYP2C9 inhib: blocks human cytochrome P450 2C9; 96,000 tested, 20% active; P11712; AID 777; CYP2C9 Supersomes, luciferin-H conversion, luminescence; inhibition, % at 5 µM;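 active = blocking of liver enzyme CYP2C9 beyond about 50% at 5 µM, limit read from the data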
Target sequence (P11712 whole entry, looked up): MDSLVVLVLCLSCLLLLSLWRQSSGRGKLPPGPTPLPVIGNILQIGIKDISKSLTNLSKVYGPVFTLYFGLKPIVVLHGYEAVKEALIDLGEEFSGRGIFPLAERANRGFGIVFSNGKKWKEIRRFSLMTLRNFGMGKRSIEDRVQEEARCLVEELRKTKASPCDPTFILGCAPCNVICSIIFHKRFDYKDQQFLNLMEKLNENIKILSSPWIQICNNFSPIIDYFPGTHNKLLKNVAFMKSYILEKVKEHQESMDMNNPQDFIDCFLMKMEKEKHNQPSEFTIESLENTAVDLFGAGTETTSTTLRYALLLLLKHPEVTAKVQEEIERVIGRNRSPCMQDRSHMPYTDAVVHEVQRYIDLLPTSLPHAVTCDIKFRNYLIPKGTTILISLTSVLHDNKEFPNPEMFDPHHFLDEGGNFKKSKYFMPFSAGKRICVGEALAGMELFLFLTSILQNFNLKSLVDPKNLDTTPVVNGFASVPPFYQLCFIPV
Mac1 fbg inh: CD11b/CD18-fibrinogen binding inhibition | inhibition, % at 10 µM | P05107+P11215 | AID 1497 | K562 CD11b/CD18 adhesion to fibrinogen, ATPlite luminescence; Mn2+ added to activate the integrin | 93,000 tested, 0.54% active;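 active = primary inhibition of 50% or more at 10 µM, then 40% or more on retest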
CYP2C9 act: CYP2C9 (human) activation | recombinant CYP2C9, luciferin-H conversion, luminescence; active compounds read high; factor 1 = untreated enzyme, 0 = blocked | AID 1024 | 96,000 tested, 1.4% active | activation factor at 5 µM;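 active = activation factor of 2 or more for CYP2C9 at a 5 µM dose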;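 also: 0 = sulfaphenazole-blocked wells and 1 = vehicle-only wells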
CYP2C19 inh: blocks human cytochrome P450 2C19 | P33261 | CYP2C19 Supersomes, luciferin-H EGE luminescence, 30 min | inhibition, % at 5 µM | 96,000 tested, 21% active | AID 778;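 active = CYP2C19 inhibition above a set limit at 5 µM in the primary screen, cut at about 50% in these data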;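 also: plate controls were negative control wells for no effect and 2.5 mM tranylcypromine positive control for full effect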
* marks the source's active call; other numbers are inactive results.

CC(O)C(NS(=O)(=O)c1ccc(Cl)cc1)C(=O)OCC(=O)N1CCN(c2ccccc2)CC1 (stereo unspecified) was read as Mac1 fbg enh -4.1 and Mac1 fbg inh 4.6.
Screening CCCC(C)NC(=O)c1ccc(C2SCC(=O)N2Cc2ccco2)cc1 (stereo unspecified) returned CYP2C19 act 0.8, Mac1 fbg enh -4.8, CYP2C9 inhib 12.8, Mac1 fbg inh -4.9, CYP2C9 act 0.9 and CYP2C19 inh 17.9.
`Cc1ccc2cc(CN(Cc3ccc4c(c3)OCO4)Cc3nnnn3Cc3ccco3)c(=O)[nH]c2c1C` gave CYP2C19 act 0.1, Mac1 fbg enh 0.6, CYP2C9 inhib 79.7*, Mac1 fbg inh 12.3, CYP2C9 act 0.2 and CYP2C19 inh 85.7*.
For COc1cccc(N/C=C(\C#N)c2ccc(OCCCF)cc2)c1 the results were CYP2C19 act 0.9, Mac1 fbg enh 4.7, CYP2C9 inhib 42.4, Mac1 fbg inh 8.0, CYP2C9 act 0.6 and CYP2C19 inh 14.5.
For CCOc1ccc(-n2c(SCc3nc(-c4ccc(C)cc4)no3)nnc2-c2ccncc2)cc1 the results were CYP2C19 act 0.2, Mac1 fbg enh 2.8, CYP2C9 inhib 80.4*, Mac1 fbg inh -9.2, CYP2C9 act 0.2 and CYP2C19 inh 79.6*.
`CS(=O)(=O)N(CC(=O)NCCC1=CCCCC1)C1CCCCC1` gave CYP2C19 act 0.3, Mac1 fbg enh 4.2, CYP2C9 inhib 68.7*, Mac1 fbg inh -5.5, CYP2C9 act 0.3 and CYP2C19 inh 71.0*.
Screening CCOc1ccc(NC(=O)CSc2nnc(-c3ccncc3)n2CC2CCCO2)cc1 (stereo unspecified) returned CYP2C19 act 0.7, Mac1 fbg enh 2.5, CYP2C9 inhib 48.7, Mac1 fbg inh -1.5, CYP2C9 act 0.5 and CYP2C19 inh 29.4.
`CN(C)C(=O)CN(c1ccc2c(c1)OCO2)S(C)(=O)=O` gave CYP2C19 act 0.8, Mac1 fbg enh 9.4, CYP2C9 inhib 4.1, Mac1 fbg inh 11.3, CYP2C9 act 1 and CYP2C19 inh 18.0.
`COc1ccc(CNC(=S)Nc2ccccc2C)cc1` gave CYP2C19 act 0, Mac1 fbg enh -2.5, CYP2C9 inhib 7.3, Mac1 fbg inh -3.4, CYP2C9 act 0.9 and CYP2C19 inh 98.3*.
CCCN(CC(=O)Nc1ccc(Cl)cc1Cl)C(=O)/C=C/c1cc(OC)ccc1OC was read as Mac1 fbg enh -1.3 and Mac1 fbg inh 20.7.
Screening CC(C)C(OC(=O)c1cc2sccc2n1C)C(=O)NCC1CCCO1 (stereo unspecified) returned CYP2C19 act 0.4, Mac1 fbg enh -4.8, CYP2C9 inhib 43.3, Mac1 fbg inh 2.8, CYP2C9 act 0.6 and CYP2C19 inh 56.5*.
CCC(CC)C(=O)Nc1nnc(SCC(=O)N2CCN(c3ccccc3OC)CC2)s1 was read as CYP2C19 act 0.5, Mac1 fbg enh -0.5, CYP2C9 inhib 73.4*, Mac1 fbg inh 17.5, CYP2C9 act 0.3 and CYP2C19 inh 50.3*.
`O=C(CNC(=O)c1ccco1)OCc1ccc(C(=O)Oc2ccccc2)cc1` gave CYP2C19 act 0.5, Mac1 fbg enh -0.7, CYP2C9 inhib 57.6*, Mac1 fbg inh 4.5, CYP2C9 act 0.4 and CYP2C19 inh 45.8.
Screening Cc1nc(SCC(=O)Nc2c(C)n(C)n(-c3ccccc3)c2=O)nc(C)c1C returned CYP2C19 act 0.9, CYP2C9 inhib 5.6, CYP2C9 act 0.9 and CYP2C19 inh 11.2.
COc1cc([N+](=O)[O-])ccc1NC(=O)C[n+]1ccccc1C was read as CYP2C19 act 0.9, CYP2C9 inhib 7.5, CYP2C9 act 0.9 and CYP2C19 inh 5.1.
`C=CCn1cc(C(=O)NCCCOC)c(=O)c2cc(S(=O)(=O)N(CC)CC)ccc21` gave CYP2C19 act 1.1, Mac1 fbg enh -1.3, CYP2C9 inhib 59.4*, Mac1 fbg inh -6.1, CYP2C9 act 0.4 and CYP2C19 inh -8.0.
`CCOC(=O)C1=C(C)NC(C)=C(C(=O)OCC)C1/C=C/c1ccccc1` gave CYP2C19 act 0.3, Mac1 fbg enh 5.7, CYP2C9 inhib 70.1*, Mac1 fbg inh -39.4, CYP2C9 act 0.3 and CYP2C19 inh 68.4*.
`Cc1cccc(-c2noc(CN(C(=O)C34CC5CC(CC(C5)C3)C4)C(C)C)n2)c1` gave CYP2C19 act 1.1, Mac1 fbg enh -5.5, CYP2C9 inhib 37.8, Mac1 fbg inh 54.4, CYP2C9 act 0.6 and CYP2C19 inh -6.2.
Screening Cc1ccccc1CSc1nnc(C)n1N returned CYP2C19 act 1, Mac1 fbg enh 0.5, CYP2C9 inhib -8.5, Mac1 fbg inh -8.3, CYP2C9 act 1.1 and CYP2C19 inh -4.3.
Screening CCOC(=O)c1ccccc1NC(=O)CCNC(=O)Cn1cnc2ccccc2c1=O returned CYP2C19 act 1, Mac1 fbg enh -4.0, CYP2C9 inhib 51.6*, Mac1 fbg inh -5.1, CYP2C9 act 0.5 and CYP2C19 inh -3.1.
For O=C(CCC(=O)OCC(=O)c1ccc(-c2ccccc2)cc1)Nc1cccc(Cl)c1 the results were CYP2C19 act 1, Mac1 fbg enh -2.0, CYP2C9 inhib 2.8, Mac1 fbg inh -8.6, CYP2C9 act 1 and CYP2C19 inh 1.3.
COc1ccc(-c2nnc(SCC(=O)NC(=O)NCc3ccccc3)o2)cc1 was read as CYP2C19 act 0.6, Mac1 fbg enh 12.2, CYP2C9 inhib -94.6, Mac1 fbg inh -8.1, CYP2C9 act 1.9 and CYP2C19 inh 42.1.
For Cc1cc(C(=O)CSc2nnc(-c3ccccc3)n2-c2ccccc2)c(C)n1-c1ncn[nH]1 the results were CYP2C19 act 0.4, Mac1 fbg enh -0.1, CYP2C9 inhib 57.8*, Mac1 fbg inh 27.4, CYP2C9 act 0.4 and CYP2C19 inh 61.8*.
For CCCN(CC1CC1)C(=O)Nc1ccccc1C the results were CYP2C19 act 0.8, Mac1 fbg enh 3.4, CYP2C9 inhib -9.7, Mac1 fbg inh 1.7, CYP2C9 act 1.1 and CYP2C19 inh 22.7.
COCCOC(=O)C1=C(C)NC2=C(C(=O)CC(C)(C)C2)C1c1ccc2c(c1)OCO2 (stereo unspecified) was read as CYP2C19 act 0.1, Mac1 fbg enh 1.5, CYP2C9 inhib 81.9*, Mac1 fbg inh -2.3, CYP2C9 act 0.2 and CYP2C19 inh 90.1*.
For CCCCOc1ccc(-c2cc(C(=O)NNC(=S)NCC)c3ccccc3n2)cc1 the results were CYP2C19 act 0.8, Mac1 fbg enh 0.8, CYP2C9 inhib 21.5, Mac1 fbg inh 0.3, CYP2C9 act 0.8 and CYP2C19 inh 20.0.
O=C(CSc1nc(C2CC2)nc2ccccc12)N1c2ccccc2Sc2ccccc21 was read as CYP2C19 act 0.6, Mac1 fbg enh 6.9, CYP2C9 inhib 97.4*, Mac1 fbg inh 14.5, CYP2C9 act 0 and CYP2C19 inh 44.4.
Cc1ccc(-c2csc(NC(=O)c3cccc(S(=O)(=O)N4CCN(C)CC4)c3)n2)cc1 was read as CYP2C19 act 0, Mac1 fbg enh 3.7, CYP2C9 inhib 6.1, Mac1 fbg inh -11.2, CYP2C9 act 0.9 and CYP2C19 inh 97.2*.
For COC(=O)c1ccc(OC(=O)c2ccco2)cc1 the results were CYP2C19 act 0.9, Mac1 fbg enh 0.0, CYP2C9 inhib 5.8, Mac1 fbg inh -4.1, CYP2C9 act 0.9 and CYP2C19 inh 6.7.
For Cc1c(N2C(=O)/C(=C\c3cccc4ccccc34)SC2=S)c(=O)n(-c2ccccc2)n1C the results were CYP2C19 act 0.3, Mac1 fbg enh -0.1, CYP2C9 inhib 25.0, Mac1 fbg inh -44.3, CYP2C9 act 0.8 and CYP2C19 inh 71.1*.
